Reference: PubChem BioAssay AID1159580 (chemical genetic matrix, 2015)
Hit rate of the full screen: of about 5,500 compounds, about 2,000 (36%) were called active. Not shown: some 18% with an inconclusive outcome. No stated cut-off is given here; in the data, active means normalized growth mostly below about 0.91 (no sharp cut-off); inconclusive means no clear call, values can overlap the other calls; inactive means mostly above about 0.92. The list shows a part of the results.

Assay: chemical genetic growth profiling, strain panel (AID 1159580);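 further: tested at 20 µM; growth read once vehicle control cultures reached saturation at 30 °C; 1 = growth at the plate median or of vehicle wells; lower values mean less growth of the strain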
Conditions: growth OD

Measured: normalized growth

COC1=CC(=O)OC(CCc2ccc(OC)c(OC)c2)C1 (stereo unspecified)
inactive: S. cerevisiae deletion strains, locus YAL013W, strain DEP1, active compounds read low 0.988 | S. cerevisiae deletion strains, locus YBR021W, strain FUR4, active compounds read low 0.991 | S. cerevisiae deletion strains, locus YBR229C, strain ROT2, active compounds read low 1.01 | S. cerevisiae deletion strains, locus YCL029C, strain bik1, active compounds read low 1.03 | S. cerevisiae deletion strains, locus YDL035C, strain GPR1, active compounds read low 1.01 | S. cerevisiae deletion strains, locus YDL074C, strain BRE1, active compounds read low 1.02 | S. cerevisiae deletion strains, locus YDL101C, strain DUN1, active compounds read low 1.01 | S. cerevisiae deletion strains, locus YDL134C, strain PPH21, active compounds read low 1 | S. cerevisiae deletion strains, locus YDL185W, strain tfp1, active compounds read low 1.02 | S. cerevisiae deletion strains, locus YDL192W, strain arf1, active compounds read low 1.02 | S. cerevisiae deletion strains, locus YDR101C, strain arx1, active compounds read low 1.01 | S. cerevisiae deletion strains, locus YDR150W, strain NUM1, active compounds read low 1.01 | S. cerevisiae deletion strains, locus YDR162C, strain NBP2, active compounds read low 1.01 | S. cerevisiae deletion strains, locus YDR318W, strain mcm21, active compounds read low 1.01 | S. cerevisiae deletion strains, locus YDR388W, active compounds read low 1.01 | S. cerevisiae deletion strains, locus YDR502C, strain sam2, active compounds read low 1.01 | S. cerevisiae deletion strains, locus YEL061C, strain CIN8, active compounds read low 1.01 | S. cerevisiae deletion strains, locus YER110C, active compounds read low 1.02 | S. cerevisiae deletion strains, locus YER155C, strain BEM2, active compounds read low 1.01 | S. cerevisiae deletion strains, locus YER167W, strain BCK2, active compounds read low 1.02 | S. cerevisiae deletion strains, locus YGL078C, strain dbp3, active compounds read low 1.02 | S. cerevisiae deletion strains, locus YGL086W, strain mad1, active compounds read low 1.02 | S. cerevisiae deletion strains, locus YGL248W, strain PDE1, active compounds read low 1.01 | S. cerevisiae deletion strains, locus YGR078C, strain PAC10, active compounds read low 1.01 | S. cerevisiae deletion strains, locus YGR135W, strain pre9, active compounds read low 1.01 | S. cerevisiae deletion strains, locus YGR229C, strain SMI1, active compounds read low 1 | S. cerevisiae deletion strains, locus YGR252W, strain gcn5, active compounds read low 1 | S. cerevisiae deletion strains, locus YHR030C, strain SLT2, active compounds read low 1.01 | S. cerevisiae deletion strains, locus YHR079C, strain IRE1 (second series), active compounds read low 1.01 | S. cerevisiae deletion strains, locus YHR094C, strain hxt1, active compounds read low 1.01 | S. cerevisiae deletion strains, locus YHR129C, strain ARP1, active compounds read low 1.01 | S. cerevisiae deletion strains, locus YHR200W, strain rpn10, active compounds read low 1.01 | S. cerevisiae deletion strains, locus YIL066C, strain RNR3, active compounds read low 1 | S. cerevisiae deletion strains, locus YIL073C, strain SPO22, active compounds read low 1.07 | S. cerevisiae deletion strains, locus YIL125W, strain kgd1, active compounds read low 1.02 | S. cerevisiae deletion strains, locus YIR030C, strain dcg1, active compounds read low 1.01 | S. cerevisiae deletion strains, locus YJL095W, strain BCK1, active compounds read low 1.02 | S. cerevisiae deletion strains, locus YJL134W, strain LCB3, active compounds read low 1 | S. cerevisiae deletion strains, locus YJL168C, strain set2, active compounds read low 1 | S. cerevisiae deletion strains, locus YJL187C, strain SWE1 (second series), active compounds read low 1.01 | S. cerevisiae deletion strains, locus YJR043C, strain POL32, active compounds read low 1.02 | S. cerevisiae deletion strains, locus YJR075W, strain HOC1, active compounds read low 1.02 | S. cerevisiae deletion strains, locus YKL009W, strain mrt4, active compounds read low 1.03 | S. cerevisiae deletion strains, locus YKL068W, active compounds read low 1.01 | S. cerevisiae deletion strains, locus YKL085W, strain MDH1 (second series), active compounds read low 1.01 | S. cerevisiae deletion strains, locus YKL085W, strain MDH1, active compounds read low 1.01 | S. cerevisiae deletion strains, locus YKL190W, strain CNB1, active compounds read low 1.01 | S. cerevisiae deletion strains, locus YKR001C, strain vps1, active compounds read low 1.04 | S. cerevisiae deletion strains, locus YLR039C, strain RIC1, active compounds read low 1.07 | S. cerevisiae deletion strains, locus YLR058C, strain SHM2, active compounds read low 1.01 | S. cerevisiae deletion strains, locus YLR102C, strain apc9, active compounds read low 1.01 | S. cerevisiae deletion strains, locus YLR262C, strain YPT6, active compounds read low 1.07 | S. cerevisiae deletion strains, locus YLR268W, strain sec22, active compounds read low 1.01 | S. cerevisiae deletion strains, locus YLR330W, strain CHS5, active compounds read low 1.01 | S. cerevisiae deletion strains, locus YLR342W, strain FKS1 (second series), active compounds read low 1.01 | S. cerevisiae deletion strains, locus YLR371W, strain rom2, active compounds read low 1.01 | S. cerevisiae deletion strains, locus YLR418C, strain cdc73, active compounds read low 1.01 | S. cerevisiae deletion strains, locus YML016C, strain PPZ1, active compounds read low 1.01 | S. cerevisiae deletion strains, locus YML032C, strain rad52, active compounds read low 1.04 | S. cerevisiae deletion strains, locus YML124C, strain tub3, active compounds read low 1.02 | S. cerevisiae deletion strains, locus YMR078C, strain ctf18, active compounds read low 1.02 | S. cerevisiae deletion strains, locus YMR223W, strain ubp8, active compounds read low 1.02 | S. cerevisiae deletion strains, locus YMR263W, strain SAP30, active compounds read low 1.01 | S. cerevisiae deletion strains, locus YMR307W, strain GAS1, active compounds read low 1.03 | S. cerevisiae deletion strains, locus YNL067W, strain RPL9B, active compounds read low 1.01 | S. cerevisiae deletion strains, locus YNL128W, strain TEP1, active compounds read low 1.01 | S. cerevisiae deletion strains, locus YNL153C, strain GIM3, active compounds read low 1.01 | S. cerevisiae deletion strains, locus YNL233W, strain BNI4, active compounds read low 1 | S. cerevisiae deletion strains, locus YNL250W, strain rad50, active compounds read low 1.01 | S. cerevisiae deletion strains, locus YNL271C, strain bni1, active compounds read low 1.01 | S. cerevisiae deletion strains, locus YNL298W, strain CLA4, active compounds read low 1.02 | S. cerevisiae deletion strains, locus YNL307C, strain MCK1, active compounds read low 1.01 | S. cerevisiae deletion strains, locus YNL322C, strain KRE1, active compounds read low 1.01 | S. cerevisiae deletion strains, locus YNR052C, strain pop2, active compounds read low 1.02 | S. cerevisiae deletion strains, locus YOL006C, strain TOP1, active compounds read low 1.09 | S. cerevisiae deletion strains, locus YOL012C, strain htz1 1.25 | S. cerevisiae deletion strains, locus YOL147C, strain pex11, active compounds read low 1.01 | S. cerevisiae deletion strains, locus YOR061W, strain CKA2, active compounds read low 1.01 | S. cerevisiae deletion strains, locus YOR069W, strain VPS5, active compounds read low 1 | S. cerevisiae deletion strains, locus YOR136W, strain idh2, active compounds read low 1.02 | S. cerevisiae deletion strains, locus YOR144C, strain elg1, active compounds read low 1.02 | S. cerevisiae deletion strains, locus YOR184W, strain ser1, active compounds read low 1.03 | S. cerevisiae deletion strains, locus YOR316C, strain cot1, active compounds read low 1.02 | S. cerevisiae deletion strains, locus YPL055C, strain LGE1, active compounds read low 1.02 | S. cerevisiae deletion strains, locus YPL241C, strain CIN2, active compounds read low 1 | S. cerevisiae deletion strains, locus YPR119W, strain clb2, active compounds read low 1.01 | S. cerevisiae deletion strains, locus YPR141C, strain kar3, active compounds read low 1.03 | S. cerevisiae deletion strains, locus YPR163C, strain tif3, active compounds read low 1.02 | S. cerevisiae deletion strains, locus YPR167C, strain met16, active compounds read low 1.02 | S. cerevisiae deletion strains, strain wtn01, active compounds read low 1.01 | S. cerevisiae strains, strain wild type, active compounds read low 0.999
